In PubChem BioAssay AID623926 (Vanderbilt Specialized Chemistry Center, 2012) one finds outcome data, which are given here for 10 compounds.

The source made the active and inactive calls.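 The calls were made as follows: active = compound whose M3 calcium response shifts with concentration, judged dose-dependent by the depositor; inactive = the rest, no dose-dependent response.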

The test concerns the target Muscarinic acetylcholine receptor M3 (Homo sapiens) (UniProt P20309). Nature of the test: potentiation of ACh response at hM3 – CHO cells, calcium flux, selectivity assay for M4 PAM optimization, SAR follow-up (AID 623926). To be noted: Fluo-4 calcium flux; outcome: ACh EC20; ACh EC20, at 30 µM (top of the series). For orientation: A change in cytosolic calcium serves as a functional read-out for many receptors and channels.

With `Cc1nc2sc(C(=O)NCc3cccnc3)c(N)c2c(C)c1Cl`, the outcome was inactive. Take `Cc1nc2sc(C(=O)NCc3cccc(F)c3F)c(N)c2c(C)c1Cl`: the result was inactive.

As to `Cc1nc2sc(C(=O)NCCc3ccncc3)c(N)c2c(C)c1Cl`, the result was inactive. `Cc1nc2sc(C(=O)NCc3ccc4c(c3)OCO4)c(N)c2c(C)c1Cl`: the outcome was inactive. The value for `Cc1nc2sc(C(=O)NCc3ccccc3)c(N)c2c(C)c1Cl` was “inactive”. The value for `Cc1nc2sc(C(=O)NCc3ccncc3)c(N)c2c(C)c1Cl` was “inactive”; that for `Cc1nc2sc(C(=O)NCc3ccncn3)c(N)c2c(C)c1Cl` was “inactive”.

As to `COc1ccc(C)c2sc(NC(=O)c3ccncc3)nc12`, the outcome was inactive.

`Cc1nc2sc(C(=O)NC3CC3)c(N)c2c(C)c1Cl`: the outcome was inactive.

Take `Cc1nc2sc(C(=O)NCc3nccs3)c(N)c2c(C)c1Cl`: the outcome was inactive.
